The record followed here is the supplement of paper PMC6411743.

± gives the standard deviation of the averaged measurements. The full data set covers some 5,400 targets. This sample favours those with the largest changes.

UniProt Q16629, sequence (Q16629 whole entry, one chain of several): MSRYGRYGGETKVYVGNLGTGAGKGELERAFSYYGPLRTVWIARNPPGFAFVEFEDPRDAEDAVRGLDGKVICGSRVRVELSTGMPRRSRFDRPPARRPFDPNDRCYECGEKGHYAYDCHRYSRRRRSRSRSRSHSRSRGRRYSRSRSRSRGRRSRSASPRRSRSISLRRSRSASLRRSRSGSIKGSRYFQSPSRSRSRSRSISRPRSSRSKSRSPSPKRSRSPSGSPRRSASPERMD
UniProt Q9BTT0, sequence (Q9BTT0 whole entry, one chain of several): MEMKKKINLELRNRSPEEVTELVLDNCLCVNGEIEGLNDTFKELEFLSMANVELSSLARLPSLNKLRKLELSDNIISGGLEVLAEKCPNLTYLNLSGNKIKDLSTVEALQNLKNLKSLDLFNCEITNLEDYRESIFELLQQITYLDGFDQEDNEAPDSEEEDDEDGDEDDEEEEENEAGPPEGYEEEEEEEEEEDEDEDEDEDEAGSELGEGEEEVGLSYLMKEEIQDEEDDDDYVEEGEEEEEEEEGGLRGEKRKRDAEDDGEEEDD
UniProt Q6NVY1, sequence (Q6NVY1 whole entry, one chain of several): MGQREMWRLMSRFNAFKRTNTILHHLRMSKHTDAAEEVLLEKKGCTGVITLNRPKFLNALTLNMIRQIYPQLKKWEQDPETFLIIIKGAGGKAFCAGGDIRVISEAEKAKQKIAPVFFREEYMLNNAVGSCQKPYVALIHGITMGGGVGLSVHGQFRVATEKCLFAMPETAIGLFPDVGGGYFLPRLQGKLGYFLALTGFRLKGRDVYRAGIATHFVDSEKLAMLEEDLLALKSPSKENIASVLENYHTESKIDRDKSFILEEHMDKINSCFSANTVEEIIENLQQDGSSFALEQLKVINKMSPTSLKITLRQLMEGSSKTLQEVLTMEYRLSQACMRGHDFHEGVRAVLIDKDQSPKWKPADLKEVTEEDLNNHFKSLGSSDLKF
UniProt Q9BQ75, sequence (Q9BQ75 whole entry, one chain of several): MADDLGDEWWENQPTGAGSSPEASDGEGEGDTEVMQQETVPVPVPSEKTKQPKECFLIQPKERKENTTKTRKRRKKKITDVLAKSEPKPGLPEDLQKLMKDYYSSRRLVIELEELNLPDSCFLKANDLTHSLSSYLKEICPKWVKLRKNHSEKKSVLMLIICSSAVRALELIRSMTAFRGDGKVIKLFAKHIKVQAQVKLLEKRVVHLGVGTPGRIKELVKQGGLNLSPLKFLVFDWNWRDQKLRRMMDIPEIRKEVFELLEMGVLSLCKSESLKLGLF
UniProt O94952, sequence (O94952 whole entry, one chain of several): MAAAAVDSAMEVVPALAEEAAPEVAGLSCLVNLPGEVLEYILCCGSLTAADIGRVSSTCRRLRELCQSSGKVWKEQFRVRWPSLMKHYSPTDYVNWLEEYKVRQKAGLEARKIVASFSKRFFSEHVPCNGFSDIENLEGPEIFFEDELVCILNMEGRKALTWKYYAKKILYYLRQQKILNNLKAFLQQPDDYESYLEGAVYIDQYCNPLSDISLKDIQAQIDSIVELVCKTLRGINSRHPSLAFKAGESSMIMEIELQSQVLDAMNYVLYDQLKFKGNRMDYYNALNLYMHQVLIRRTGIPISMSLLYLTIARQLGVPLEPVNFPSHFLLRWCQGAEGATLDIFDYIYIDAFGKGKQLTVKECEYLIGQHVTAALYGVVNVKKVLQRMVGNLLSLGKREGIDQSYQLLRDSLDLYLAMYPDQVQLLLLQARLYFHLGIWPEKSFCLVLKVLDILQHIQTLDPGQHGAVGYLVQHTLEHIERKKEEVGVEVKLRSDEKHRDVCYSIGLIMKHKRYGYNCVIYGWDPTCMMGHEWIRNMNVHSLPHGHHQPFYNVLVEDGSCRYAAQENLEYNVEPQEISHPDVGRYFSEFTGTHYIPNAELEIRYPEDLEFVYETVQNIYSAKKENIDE
UniProt P52747, sequence (P52747 whole entry, one chain of several): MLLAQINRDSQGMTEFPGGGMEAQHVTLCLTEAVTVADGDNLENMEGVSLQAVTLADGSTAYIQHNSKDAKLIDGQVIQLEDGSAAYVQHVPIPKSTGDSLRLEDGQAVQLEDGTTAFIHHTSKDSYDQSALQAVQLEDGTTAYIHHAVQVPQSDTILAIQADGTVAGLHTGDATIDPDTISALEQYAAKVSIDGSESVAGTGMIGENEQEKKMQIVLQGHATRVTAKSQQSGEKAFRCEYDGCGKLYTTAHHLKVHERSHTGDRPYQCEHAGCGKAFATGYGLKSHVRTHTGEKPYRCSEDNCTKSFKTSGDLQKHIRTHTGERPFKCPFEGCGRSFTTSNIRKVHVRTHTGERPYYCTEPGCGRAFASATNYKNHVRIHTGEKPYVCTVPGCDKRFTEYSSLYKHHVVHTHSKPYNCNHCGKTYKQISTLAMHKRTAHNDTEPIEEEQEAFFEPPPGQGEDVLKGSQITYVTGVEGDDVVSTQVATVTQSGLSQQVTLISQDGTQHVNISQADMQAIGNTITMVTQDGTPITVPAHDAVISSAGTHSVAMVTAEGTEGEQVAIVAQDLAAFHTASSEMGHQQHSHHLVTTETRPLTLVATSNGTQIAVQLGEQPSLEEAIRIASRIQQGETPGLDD
UniProt Q6UW02, sequence (Q6UW02 whole entry, one chain of several): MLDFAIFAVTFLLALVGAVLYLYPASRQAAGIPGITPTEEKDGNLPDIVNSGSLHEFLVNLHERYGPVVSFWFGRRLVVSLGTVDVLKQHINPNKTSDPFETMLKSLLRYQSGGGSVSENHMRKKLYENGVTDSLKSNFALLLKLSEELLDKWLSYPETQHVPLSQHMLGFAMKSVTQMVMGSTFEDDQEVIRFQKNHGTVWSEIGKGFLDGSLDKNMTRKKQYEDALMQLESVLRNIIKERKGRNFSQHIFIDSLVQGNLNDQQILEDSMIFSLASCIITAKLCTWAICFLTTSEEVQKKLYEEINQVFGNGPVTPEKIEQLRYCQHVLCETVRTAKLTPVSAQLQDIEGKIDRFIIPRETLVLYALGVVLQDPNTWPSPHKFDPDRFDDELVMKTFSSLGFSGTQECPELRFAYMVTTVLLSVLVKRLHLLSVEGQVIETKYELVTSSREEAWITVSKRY
UniProt O14730, sequence (O14730 whole entry, one chain of several): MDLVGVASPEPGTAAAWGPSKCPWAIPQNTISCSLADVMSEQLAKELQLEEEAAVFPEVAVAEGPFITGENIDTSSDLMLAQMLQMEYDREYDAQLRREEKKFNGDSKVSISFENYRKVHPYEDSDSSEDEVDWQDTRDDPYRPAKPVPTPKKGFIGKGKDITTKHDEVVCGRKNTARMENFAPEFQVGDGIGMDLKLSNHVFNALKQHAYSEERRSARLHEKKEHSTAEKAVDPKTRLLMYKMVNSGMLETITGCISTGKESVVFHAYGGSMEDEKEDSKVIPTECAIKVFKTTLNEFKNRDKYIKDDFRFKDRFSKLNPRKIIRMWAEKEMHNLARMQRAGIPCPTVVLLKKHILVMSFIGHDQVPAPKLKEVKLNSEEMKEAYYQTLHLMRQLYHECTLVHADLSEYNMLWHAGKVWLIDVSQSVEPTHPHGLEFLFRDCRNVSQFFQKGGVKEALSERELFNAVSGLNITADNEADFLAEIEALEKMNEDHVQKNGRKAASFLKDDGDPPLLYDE
UniProt P56556, sequence (P56556 whole entry, one chain of several): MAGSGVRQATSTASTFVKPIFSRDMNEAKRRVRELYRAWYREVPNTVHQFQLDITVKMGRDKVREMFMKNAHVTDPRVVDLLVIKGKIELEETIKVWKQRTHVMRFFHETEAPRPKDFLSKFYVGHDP
UniProt P07766, sequence (P07766 whole entry, one chain of several): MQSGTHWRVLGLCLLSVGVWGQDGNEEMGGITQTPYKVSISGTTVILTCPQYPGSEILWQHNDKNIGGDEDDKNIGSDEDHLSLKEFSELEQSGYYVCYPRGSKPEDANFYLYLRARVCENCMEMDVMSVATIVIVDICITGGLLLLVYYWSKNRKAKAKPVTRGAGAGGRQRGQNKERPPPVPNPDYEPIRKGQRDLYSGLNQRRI
UniProt Q96FV9, sequence (Q96FV9 whole entry, one chain of several): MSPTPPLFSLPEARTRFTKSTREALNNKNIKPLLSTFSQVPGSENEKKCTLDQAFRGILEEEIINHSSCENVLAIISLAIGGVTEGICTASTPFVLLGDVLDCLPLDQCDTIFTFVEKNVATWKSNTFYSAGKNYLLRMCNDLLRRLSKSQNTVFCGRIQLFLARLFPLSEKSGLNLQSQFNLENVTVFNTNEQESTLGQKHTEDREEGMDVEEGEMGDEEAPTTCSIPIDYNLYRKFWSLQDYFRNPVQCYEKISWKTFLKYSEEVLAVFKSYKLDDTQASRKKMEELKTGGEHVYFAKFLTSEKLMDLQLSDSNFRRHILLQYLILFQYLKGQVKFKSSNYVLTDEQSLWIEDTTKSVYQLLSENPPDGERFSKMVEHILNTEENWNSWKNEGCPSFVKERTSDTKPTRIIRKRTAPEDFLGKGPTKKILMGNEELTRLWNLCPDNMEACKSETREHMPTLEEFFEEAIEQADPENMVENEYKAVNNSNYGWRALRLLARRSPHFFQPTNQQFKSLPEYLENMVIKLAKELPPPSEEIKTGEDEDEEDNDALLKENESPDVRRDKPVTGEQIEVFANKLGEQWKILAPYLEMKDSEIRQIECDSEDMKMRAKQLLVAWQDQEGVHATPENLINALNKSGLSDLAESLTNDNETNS
UniProt Q96GG9, sequence (Q96GG9 whole entry, looked up, one chain of several): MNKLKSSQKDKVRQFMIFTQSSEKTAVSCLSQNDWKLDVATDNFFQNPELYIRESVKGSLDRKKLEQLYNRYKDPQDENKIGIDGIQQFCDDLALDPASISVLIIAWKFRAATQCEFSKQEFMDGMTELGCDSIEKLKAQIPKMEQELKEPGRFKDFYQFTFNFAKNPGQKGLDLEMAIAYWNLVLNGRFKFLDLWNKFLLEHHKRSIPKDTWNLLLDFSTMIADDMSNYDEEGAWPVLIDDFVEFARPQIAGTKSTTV

Compound in the first experiment: Nc1nc2c(ncn2[C@@H]2O[C@H](COP(=O)(O)OP(=O)(O)OP(=O)(O)O)[C@@H](O)[C@H]2O)c(=O)[nH]1 [guanosine triphosphate]
Briefly: NP40-soluble protein abundance relative to vehicle (solubility fold change) (ratio); higher = more soluble protein in presence of GTP. The settings on record: concentration: 0.5mM. An outline of the steps: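 Crude Jurkat lysate, prepared by Dounce homogenisation, was exposed to eight concentrations from 0.1 to 10 mM for 10 min at room temperature and then 3 min at 37 °C. Solubilisation used 0.8% NP40 with benzonase for 60 min at 4 °C, followed by ultracentrifugation and TMT labelling of the supernatant for LC-MS/MS. After vsn normalisation of intensities, each value is the fold change against the detergent-processed vehicle within each replicate, across three independent experiments.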
For the target G3V394|Q9Y4I1-3 (UniProt Q9Y4I1), the NP40-soluble protein abundance is 2.15 ± 0.36.

On to E7EW84|Q8TAG9 (UniProt Q8TAG9), for which the NP40-soluble protein abundance came out at 0.996 ± 0.039.

As to “B1AL05|H0Y6Y8|H0YBU8|Q8N983|Q8N983-2|Q8N983-3|Q8N983-4|Q8N983-6|Q8N983-7 (UniProt Q8N983)”, the NP40-soluble protein abundance amounted to 1.07 ± 0.17.

As to F2Z2Y4|O00764|O00764-2 (UniProt O00764), the NP40-soluble protein abundance was 1.01 ± 0.09.

Take B3KS98|O15372 (UniProt O15372): the NP40-soluble protein abundance is 1.01 ± 0.088.

For “A0A0B4J1Z1|C9JAB2|Q16629|Q16629-2|Q16629-3|Q16629-4 (UniProt Q16629)”, the NP40-soluble protein abundance was found to be 1.36 ± 0.1.

With E9PRF4|Q15047|Q15047-3 (UniProt Q15047), the NP40-soluble protein abundance was determined as 0.93 ± 0.12.

For “A0A087WWH3|Q9NZM4|Q9NZM4-2 (UniProt Q9NZM4)”, the NP40-soluble protein abundance is 0.989 ± 0.1.

For B9ZVT1|Q8IXT5 (UniProt Q8IXT5), the NP40-soluble protein abundance is 1.13 ± 0.19.

As to “A0A087WY71|Q96CW1|Q96CW1-2 (UniProt Q96CW1)”, the NP40-soluble protein abundance was found to be 1.12 ± 0.17.

In the case of “A0A087WY82|Q9Y624|Q9Y624-2 (UniProt Q9Y624)”, the NP40-soluble protein abundance came out at 0.953 ± 0.1.

Consider E9PPH5|Q9BTT0|Q9BTT0-3 (UniProt Q9BTT0), for which the NP40-soluble protein abundance was 0.874 ± 0.062.

With A0A087WWS1|Q96FV9 (UniProt Q96FV9), the NP40-soluble protein abundance turned out to be 1.24 ± 0.086.

With E9PHG5|Q6UW02|Q6UW02-2 (UniProt Q6UW02), the NP40-soluble protein abundance was 1.04 ± 0.17.

Take “H0YIE9|O94952|O94952-1|Q4G104 (UniProt O94952)”: the NP40-soluble protein abundance was determined as 1.03 ± 0.091.

Regarding G5E9Z2|Q96KA5|Q96KA5-2 (UniProt Q96KA5), the NP40-soluble protein abundance was found to be 1.07 ± 0.017.

Take “A8MQB8|G3V0J0|Q06787|Q06787-2|Q06787-3|Q06787-4|Q06787-5|Q06787-6|Q06787-7|Q06787-8|Q06787-9 (UniProt Q06787)”: the NP40-soluble protein abundance came to 1.15 ± 0.048.

With A0A0C4DGS0|P56556 (UniProt P56556), the NP40-soluble protein abundance was found to be 0.934 ± 0.051.

As to E7EX48|P51957|P51957-3 (UniProt P51957), the NP40-soluble protein abundance is 0.987 ± 0.21.

Take H0YEN5|P15880 (UniProt P15880): the NP40-soluble protein abundance came out at 1.01 ± 0.1.

For “C9IY68|C9J384|Q9BQ75|Q9BQ75-2 (UniProt Q9BQ75)”, the NP40-soluble protein abundance was 1.03 ± 0.083.

B4E1Q4|O14730|O14730-2 (UniProt O14730): the NP40-soluble protein abundance was 1.03 ± 0.063.

For “E7EN86|P52747|P52747-2|P52747-3 (UniProt P52747)”, the NP40-soluble protein abundance was determined as 1.03 ± 0.024.

Turning to A6NFX8|Q9UKK9 (UniProt Q9UKK9), the NP40-soluble protein abundance turned out to be 1.04 ± 0.07.

In the case of F5H136|P17987 (UniProt P17987), the NP40-soluble protein abundance amounted to 1.07 ± 0.086.

Turning to “E9PKP7|E9PLT2|P17480|P17480-2 (UniProt P17480)”, the NP40-soluble protein abundance was 1 ± 0.036.

In the case of A0A087X256|Q2M389 (UniProt Q2M389), the NP40-soluble protein abundance worked out at 1.01 ± 0.097.

Take E9PSH8|P07766 (UniProt P07766): the NP40-soluble protein abundance is 0.991 ± 0.076.

D6RAN8|H7C5U8|Q9P0M9 (UniProt Q9P0M9): the NP40-soluble protein abundance was 1.2 ± 0.5.

Turning to “G5E953|Q13615|Q13615-2|Q13615-3 (UniProt Q13615)”, the NP40-soluble protein abundance is 0.987 ± 0.04.

For H3BMU3|O60268|O60268-3 (UniProt O60268), the NP40-soluble protein abundance came to 0.988 ± 0.17.

As to “F8W0Q9|Q8NEY8-2|Q8NEY8-8|Q8NEY8-9|Q8NEY8-3|Q8NEY8 (UniProt Q8NEY8)”, the NP40-soluble protein abundance came out at 1.08 ± 0.019.

Take C9J8R4|C9JVE2|Q96GG9 (UniProt Q96GG9): the NP40-soluble protein abundance was 0.919 ± 0.034.

Take A0A087WXI1|Q6NVY1 (UniProt Q6NVY1): the NP40-soluble protein abundance worked out at 0.945 ± 0.042.

The same experiment, now with this note: concentration: 1mM.
G3V394|Q9Y4I1-3 (UniProt Q9Y4I1): the NP40-soluble protein abundance was found to be 2.39 ± 0.25.

Turning to E7EW84|Q8TAG9 (UniProt Q8TAG9), the NP40-soluble protein abundance was found to be 0.959 ± 0.064.

For the target “B1AL05|H0Y6Y8|H0YBU8|Q8N983|Q8N983-2|Q8N983-3|Q8N983-4|Q8N983-6|Q8N983-7 (UniProt Q8N983)”, the NP40-soluble protein abundance worked out at 1.37 ± 0.45.

Regarding F2Z2Y4|O00764|O00764-2 (UniProt O00764), the NP40-soluble protein abundance stood at 0.942 ± 0.055.

For the target B3KS98|O15372 (UniProt O15372), the NP40-soluble protein abundance turned out to be 1.03 ± 0.075.

Regarding “A0A0B4J1Z1|C9JAB2|Q16629|Q16629-2|Q16629-3|Q16629-4 (UniProt Q16629)”, the NP40-soluble protein abundance was 1.57 ± 0.23.

With E9PRF4|Q15047|Q15047-3 (UniProt Q15047), the NP40-soluble protein abundance came out at 0.904 ± 0.055.

Regarding “A0A087WWH3|Q9NZM4|Q9NZM4-2 (UniProt Q9NZM4)”, the NP40-soluble protein abundance worked out at 1.16 ± 0.19.

B9ZVT1|Q8IXT5 (UniProt Q8IXT5): the NP40-soluble protein abundance amounted to 1.21 ± 0.078.

On to “A0A087WY71|Q96CW1|Q96CW1-2 (UniProt Q96CW1)”, for which the NP40-soluble protein abundance came to 0.947 ± 0.078.

Regarding “A0A087WY82|Q9Y624|Q9Y624-2 (UniProt Q9Y624)”, the NP40-soluble protein abundance turned out to be 0.979 ± 0.038.

As for E9PPH5|Q9BTT0|Q9BTT0-3 (UniProt Q9BTT0), the NP40-soluble protein abundance is 0.978 ± 0.05.

Turning to A0A087WWS1|Q96FV9 (UniProt Q96FV9), the NP40-soluble protein abundance is 1.41 ± 0.19.

In the case of E9PHG5|Q6UW02|Q6UW02-2 (UniProt Q6UW02), the NP40-soluble protein abundance was 1.01 ± 0.075.

For “H0YIE9|O94952|O94952-1|Q4G104 (UniProt O94952)”, the NP40-soluble protein abundance was 1.05 ± 0.013.

As to G5E9Z2|Q96KA5|Q96KA5-2 (UniProt Q96KA5), the NP40-soluble protein abundance is 1.02 ± 0.042.

On to “A8MQB8|G3V0J0|Q06787|Q06787-2|Q06787-3|Q06787-4|Q06787-5|Q06787-6|Q06787-7|Q06787-8|Q06787-9 (UniProt Q06787)”, for which the NP40-soluble protein abundance was 1.05 ± 0.065.

For A0A0C4DGS0|P56556 (UniProt P56556), the NP40-soluble protein abundance was found to be 1.05 ± 0.1.

As for E7EX48|P51957|P51957-3 (UniProt P51957), the NP40-soluble protein abundance was determined as 0.961 ± 0.21.

Regarding H0YEN5|P15880 (UniProt P15880), the NP40-soluble protein abundance is 0.965 ± 0.14.

Consider “C9IY68|C9J384|Q9BQ75|Q9BQ75-2 (UniProt Q9BQ75)”, for which the NP40-soluble protein abundance was 1.06 ± 0.071.

Turning to B4E1Q4|O14730|O14730-2 (UniProt O14730), the NP40-soluble protein abundance stood at 0.949 ± 0.081.

With “E7EN86|P52747|P52747-2|P52747-3 (UniProt P52747)”, the NP40-soluble protein abundance is 0.988 ± 0.058.

As to A6NFX8|Q9UKK9 (UniProt Q9UKK9), the NP40-soluble protein abundance worked out at 0.987 ± 0.036.

Consider F5H136|P17987 (UniProt P17987), for which the NP40-soluble protein abundance was 1.08 ± 0.12.

As to “E9PKP7|E9PLT2|P17480|P17480-2 (UniProt P17480)”, the NP40-soluble protein abundance worked out at 1.08 ± 0.025.

A0A087X256|Q2M389 (UniProt Q2M389): the NP40-soluble protein abundance was 0.973 ± 0.048.

Regarding E9PSH8|P07766 (UniProt P07766), the NP40-soluble protein abundance was 0.986 ± 0.071.

On to D6RAN8|H7C5U8|Q9P0M9 (UniProt Q9P0M9), for which the NP40-soluble protein abundance is 1.53 ± 0.78.

Turning to “G5E953|Q13615|Q13615-2|Q13615-3 (UniProt Q13615)”, the NP40-soluble protein abundance was found to be 0.978 ± 0.063.

Turning to H3BMU3|O60268|O60268-3 (UniProt O60268), the NP40-soluble protein abundance amounted to 1.01 ± 0.18.

With “F8W0Q9|Q8NEY8-2|Q8NEY8-8|Q8NEY8-9|Q8NEY8-3|Q8NEY8 (UniProt Q8NEY8)”, the NP40-soluble protein abundance is 1.19 ± 0.058.

With C9J8R4|C9JVE2|Q96GG9 (UniProt Q96GG9), the NP40-soluble protein abundance is 0.903 ± 0.049.

Take A0A087WXI1|Q6NVY1 (UniProt Q6NVY1): the NP40-soluble protein abundance was determined as 0.909 ± 0.082.
